Results taken from PubChem BioAssay (EPA / NIEHS).
Where “and” joins values, the source holds several entries; their conditions need not be identical. Equal values may be shown once. Calls of active or inactive are those of the source. The calls were made as follows: active = hit-call score of the fitted dose curve at least 0.9, where 1 is the maximum; inactive = score below 0.9.

assay: CEETOX_H295R_OHPROG: CeeTox H295R High-throughput Steroidogenesis Assay for OH-Progesterone (OHPROG) (AID 2283435); conditions: actives raise or lower the signal;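 as to AC50: human adrenal H295R cells primed 48 h with 10 µM forskolin; 17alpha-hydroxyprogesterone secreted into medium measured by HPLC-MS/MS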
In short: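 Human adrenocortical H295R cells, passage 10 or lower, were treated with chemical for 48 h after forskolin priming, and hormone output in the medium was quantified by LC-MS/MS.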

SMILES	outcome	AC50
CCNc1nc(NC(C)C)nc(SC)n1	inactive	
Cc1ccc(O)c(C)c1	inactive	
CCOCCOC(C)=O	inactive	
Cc1cc2c3c(c1)C(c1ccccc1)=N[C@@H](NC(=O)c1ccncc1)C(=O)N3CC2		25.6 µM (active)
Cc1cccc(C)c1N	inactive	
c1cc2ccc3cccc4ccc(c1)c2c34		27.1 µM (active)
CC#Cc1cc(C)nc(Nc2ccccc2)n1		34.8 µM (active)
CCC(=O)O[C@H]1CC[C@H]2[C@@H]3CCC4=CC(=O)CC[C@]4(C)[C@H]3CC[C@]12C		3.14 µM (active)
ClC1=C(Cl)[C@]2(Cl)[C@@H]3[C@H]4C[C@H]([C@@H]5O[C@H]45)[C@@H]3[C@@]1(Cl)C2(Cl)Cl		13 µM (active)
O=C(NC(=O)c1c(F)cccc1F)Nc1cc(Cl)c(OC(F)(F)C(F)F)c(Cl)c1	inactive	
Nc1ccc(-c2ccc(N)cc2)cc1		37.4 µM (active)
Cc1cc(O)ccc1Cl		21.5 µM (active)
Oc1ccc(Cl)cc1Cl		22.2 µM (active)
C[C@]12CCC(=O)C=C1CC[C@@H]1[C@@H]2CC[C@]2(C)C(=O)CC[C@@H]12		0.535 µM (active)
NS(=O)(=O)C(F)(F)C(F)(F)C(F)(F)C(F)(F)C(F)(F)C(F)(F)C(F)(F)C(F)(F)F	inactive	
Cc1ccccc1CO[C@@H]1C[C@@]2(C(C)C)CC[C@]1(C)O2	inactive	
N#Cc1ccc(N(CC(N)=O)CC(F)(F)F)cc1C(F)(F)F	inactive	
CCSC(=O)N(CC)C1CCCCC1	inactive	
Clc1ccc(C(c2ccccc2Cl)C(Cl)(Cl)Cl)cc1 (centres undefined)	inactive	
Cc1cc(-c2ccc(N)c(C)c2)ccc1N		2.96 µM (active) and 10.2 µM (active)
C[C@]12CCC(=O)C=C1CC[C@@H]1[C@@H]2CC[C@@]2(C)[C@H]1CC[C@]2(C)O		0.807 µM (active)
CCC(C)(CC)c1cc(NC(=O)c2c(OC)cccc2OC)on1	inactive	

assay: CEETOX_H295R_ANDR: CeeTox H295R High-throughput Steroidogenesis Assay for Androstenedione (ANDR) (AID 2283436); conditions: actives raise or lower the signal;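 also: human H295R adrenal cells exposed for 48 h with androstenedione measured in medium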
In short: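 48 h chemical exposure, H295R cells, DMEM/F12 + ITS+ and Nu-Serum. Medium androstenedione: MTBE extraction, C18 reverse-phase HPLC, ESI+ MS/MS. Fit bidirectional vs DMSO; MTT viability in same wells.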

SMILES	outcome	AC50
CCNc1nc(NC(C)C)nc(SC)n1	inactive	
c1cc2ccc3cccc4ccc(c1)c2c34		35.9 µM (active)
CCC(=O)O[C@H]1CC[C@H]2[C@@H]3CCC4=CC(=O)CC[C@]4(C)[C@H]3CC[C@]12C		22.8 µM (active)
O=C(NC(=O)c1c(F)cccc1F)Nc1cc(Cl)c(OC(F)(F)C(F)F)c(Cl)c1	inactive	
NS(=O)(=O)C(F)(F)C(F)(F)C(F)(F)C(F)(F)C(F)(F)C(F)(F)C(F)(F)C(F)(F)F	inactive	
Cc1ccccc1CO[C@@H]1C[C@@]2(C(C)C)CC[C@]1(C)O2		50 µM (active)
CC1=C2C[C@H]3[C@@H](CC=C4C[C@@H](O)CC[C@@]43C)[C@@H]2CC[C@]12O[C@@H]1C[C@H](C)CN[C@H]1[C@H]2C	inactive	

assay: CEETOX_H295R_CORTIC: CeeTox H295R High-throughput Steroidogenesis Assay for Corticosterone (CORTIC) (AID 2283437); conditions: actives raise or lower the signal;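 also: corticosterone secreted into medium quantified by mass spectrometry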;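 as to AC50: human H295R adrenal cells prestimulated with forskolin before chemical exposure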
In short: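 48 h forskolin (10 uM) prestim, then 48 h chemical exposure, final DMSO 0.1%. Readout: corticosterone in medium by LC-MS/MS after MTBE extraction. Gain/loss fit vs DMSO; MTT viability in same wells.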

SMILES	outcome	AC50
CCCCCCOC(=O)c1ccccc1C(=O)OCCCCCC	inactive	
C=CC(N)=O	inactive	
Cc1ccc(O)c(C)c1	inactive	
CCOCCOC(C)=O	inactive	
Cc1cccc(C)c1N	inactive	
c1cc2ccc3cccc4ccc(c1)c2c34	inactive	
CC#Cc1cc(C)nc(Nc2ccccc2)n1	inactive	
CCC(=O)O[C@H]1CC[C@H]2[C@@H]3CCC4=CC(=O)CC[C@]4(C)[C@H]3CC[C@]12C	inactive	
ClC1=C(Cl)[C@]2(Cl)[C@@H]3[C@H]4C[C@H]([C@@H]5O[C@H]45)[C@@H]3[C@@]1(Cl)C2(Cl)Cl	inactive	
O=C(NC(=O)c1c(F)cccc1F)Nc1cc(Cl)c(OC(F)(F)C(F)F)c(Cl)c1	inactive	
Nc1ccc(-c2ccc(N)cc2)cc1		2.96 µM (active)
Cc1cc(O)ccc1Cl	inactive	
Oc1ccc(Cl)cc1Cl	inactive	
NS(=O)(=O)C(F)(F)C(F)(F)C(F)(F)C(F)(F)C(F)(F)C(F)(F)C(F)(F)C(F)(F)F	inactive	
CCSC(=O)N(CC)C1CCCCC1	inactive	
Clc1ccc(C(c2ccccc2Cl)C(Cl)(Cl)Cl)cc1 (centres undefined)	inactive	
C[C@]12CCC(=O)C=C1CC[C@@H]1[C@@H]2CC[C@@]2(C)[C@H]1CC[C@]2(C)O	inactive	
CC1=C2C[C@H]3[C@@H](CC=C4C[C@@H](O)CC[C@@]43C)[C@@H]2CC[C@]12O[C@@H]1C[C@H](C)CN[C@H]1[C@H]2C	inactive	

assay: CEETOX_H295R_CORTISOL: CeeTox H295R High-throughput Steroidogenesis Assay for Cortisol (AID 2283438); conditions: actives raise or lower the signal;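 also: cortisol secreted into medium quantified by LC-MS/MS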
In short: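 Steroidogenesis in H295R, per modified OECD 456: 48 h forskolin (10 uM), then 48 h exposure, 0.1% DMSO. Cortisol by extraction and tandem MS; viability by MTT (570/650 nm); cytotoxic chemicals diluted and re-tested.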

SMILES	outcome	AC50
C=CC(N)=O	inactive	
Cc1ccc(O)c(C)c1	inactive	
CCOCCOC(C)=O	inactive	
Cc1cccc(C)c1N	inactive	
c1cc2ccc3cccc4ccc(c1)c2c34	inactive	
CC#Cc1cc(C)nc(Nc2ccccc2)n1	inactive	
CCC(=O)O[C@H]1CC[C@H]2[C@@H]3CCC4=CC(=O)CC[C@]4(C)[C@H]3CC[C@]12C		30.7 µM (active)
ClC1=C(Cl)[C@]2(Cl)[C@@H]3[C@H]4C[C@H]([C@@H]5O[C@H]45)[C@@H]3[C@@]1(Cl)C2(Cl)Cl		5.13 µM (active)
O=C(NC(=O)c1c(F)cccc1F)Nc1cc(Cl)c(OC(F)(F)C(F)F)c(Cl)c1	inactive	
Nc1ccc(-c2ccc(N)cc2)cc1		65.8 µM (active)
Cc1cc(O)ccc1Cl	inactive	
Oc1ccc(Cl)cc1Cl	inactive	
NS(=O)(=O)C(F)(F)C(F)(F)C(F)(F)C(F)(F)C(F)(F)C(F)(F)C(F)(F)C(F)(F)F	inactive	
CCSC(=O)N(CC)C1CCCCC1	inactive	
Clc1ccc(C(c2ccccc2Cl)C(Cl)(Cl)Cl)cc1 (centres undefined)	inactive	
C[C@]12CCC(=O)C=C1CC[C@@H]1[C@@H]2CC[C@@]2(C)[C@H]1CC[C@]2(C)O		7.76 µM (active)
CC1=C2C[C@H]3[C@@H](CC=C4C[C@@H](O)CC[C@@]43C)[C@@H]2CC[C@]12O[C@@H]1C[C@H](C)CN[C@H]1[C@H]2C	inactive	
